# Where “and” joins values, the source holds several entries; their conditions need not be identical. Identical values can stand only once. The whole screen tested about 5,500 compounds, of which about 2,000 (36%) were called active. Inconclusive results (about 18%) are left out. This is one part of the list. A number with no mark means an inactive call. No stated cut-off is given here; in the data, active means normalized growth mostly below about 0.91 (no sharp cut-off); inconclusive means no clear call, values can overlap the other calls; inactive means mostly above about 0.92.
# Experiment: chemical genetic growth profiling, strain panel (AID 1159580);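 further: tested at 20 µM; growth read once vehicle control cultures reached saturation at 30 °C; 1 = growth at the plate median or of vehicle wells; lower values mean less growth of the strain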
# Settings: S. cerevisiae deletion strains, growth OD
compound,measurement,setting,value
CS(=O)(=O)OCCCCOS(C)(=O)=O,normalized growth,"locus YAL013W, strain DEP1, active compounds read low",0.954
same,normalized growth,"locus YAL021C, strain ccr4, active compounds read low",0.999
same,normalized growth,"locus YAL026C, strain drs2, active compounds read low",1.02
same,normalized growth,"locus YAL030W, strain snc1, active compounds read low",1.03
same,normalized growth,"locus YBL061C, strain skt5, active compounds read low",1.01
same,normalized growth,"locus YBR009C, strain hhf1, active compounds read low",1.11 [resistant] (active)
same,normalized growth,"locus YBR021W, strain FUR4, active compounds read low",1.01
same,normalized growth,"locus YBR023C, strain chs3, active compounds read low",1.01
same,normalized growth,"locus YBR171W, strain sec66, active compounds read low",1.03
same,normalized growth,"locus YBR229C, strain ROT2, active compounds read low",0.994
same,normalized growth,"locus YBR231C, strain swc5, active compounds read low",0.993
same,normalized growth,"locus YBR279W, strain paf1, active compounds read low",1.01
same,normalized growth,"locus YCL011C, strain gbp2, active compounds read low",1.04
same,normalized growth,"locus YCL016C, strain dcc1, active compounds read low",1.05
same,normalized growth,"locus YCL029C, strain bik1, active compounds read low",0.956
same,normalized growth,"locus YCL069W, strain vba3, active compounds read low",1.03
same,normalized growth,"locus YCR088W, strain abp1, active compounds read low",1.02
same,normalized growth,"locus YDL005C, strain med2, active compounds read low",1.01
same,normalized growth,"locus YDL035C, strain GPR1, active compounds read low",1.02
same,normalized growth,"locus YDL040C, strain nat1, active compounds read low",1
same,normalized growth,"locus YDL074C, strain BRE1, active compounds read low",0.901
same,normalized growth,"locus YDL101C, strain DUN1, active compounds read low",0.948
same,normalized growth,"locus YDL185W, strain tfp1, active compounds read low",0.918
same,normalized growth,"locus YDL192W, strain arf1, active compounds read low",0.942
same,normalized growth,"locus YDR001C, strain nth1, active compounds read low",1.01
same,normalized growth,"locus YDR069C, strain doa4, active compounds read low",1.02
same,normalized growth,"locus YDR101C, strain arx1, active compounds read low",0.961
same,normalized growth,"locus YDR137W, strain rgp1, active compounds read low",1.03
same,normalized growth,"locus YDR159W, strain sac3, active compounds read low",0.996
same,normalized growth,"locus YDR162C, strain NBP2, active compounds read low",0.961
same,normalized growth,"locus YDR195W, strain ref2",0.973
same,normalized growth,"locus YDR297W, strain sur2, active compounds read low",1.05
same,normalized growth,"locus YDR318W, strain mcm21, active compounds read low",0.962
same,normalized growth,"locus YDR334W, strain swr1, active compounds read low",1.01
same,normalized growth,"locus YDR335W, strain msn5, active compounds read low",1.04
same,normalized growth,"locus YDR388W, active compounds read low",0.963
same,normalized growth,"locus YDR392W, strain spt3, active compounds read low",1.04
same,normalized growth,"locus YDR502C, strain sam2, active compounds read low",0.973
same,normalized growth,"locus YEL003W, strain gim4, active compounds read low",1.03
same,normalized growth,"locus YEL037C, strain rad23, active compounds read low",1.02
same,normalized growth,"locus YEL061C, strain CIN8 (second series), active compounds read low",1.01
same,normalized growth,"locus YEL061C, strain CIN8, active compounds read low",0.979
same,normalized growth,"locus YER015W, strain faa2, active compounds read low",0.998
same,normalized growth,"locus YER016W, strain bim1, active compounds read low",1.03
same,normalized growth,"locus YER110C, active compounds read low",0.93
same,normalized growth,"locus YER111C, strain swi4, active compounds read low",1.02
same,normalized growth,"locus YER155C, strain BEM2 (second series), active compounds read low",1.02
same,normalized growth,"locus YER155C, strain BEM2, active compounds read low",1
same,normalized growth,"locus YER167W, strain BCK2, active compounds read low",1.01
same,normalized growth,"locus YFR010W, strain ubp6, active compounds read low",0.996
same,normalized growth,"locus YGL078C, strain dbp3, active compounds read low",0.987
same,normalized growth,"locus YGL086W, strain mad1, active compounds read low",0.954
same,normalized growth,"locus YGL167C, strain pmr1, active compounds read low",1.05
same,normalized growth,"locus YGL173C, strain kem1, active compounds read low",1.01
same,normalized growth,"locus YGL227W, strain vid30, active compounds read low",1.02
same,normalized growth,"locus YGL240W, strain doc1, active compounds read low",1.05
same,normalized growth,"locus YGL248W, strain PDE1, active compounds read low",0.95
same,normalized growth,"locus YGL253W, strain hxk2, active compounds read low",1.03
same,normalized growth,"locus YGR078C, strain PAC10, active compounds read low",0.935
same,normalized growth,"locus YGR135W, strain pre9, active compounds read low",0.934
same,normalized growth,"locus YGR252W, strain gcn5, active compounds read low",0.861
same,normalized growth,"locus YHR013C, strain ard1, active compounds read low",1.09
same,normalized growth,"locus YHR027C, strain rpn1, active compounds read low",1
same,normalized growth,"locus YHR030C, strain SLT2, active compounds read low",0.979 and 1
same,normalized growth,"locus YHR079C, strain IRE1 (second series), active compounds read low",0.952
same,normalized growth,"locus YHR079C, strain IRE1, active compounds read low",0.994
same,normalized growth,"locus YHR094C, strain hxt1, active compounds read low",0.981
same,normalized growth,"locus YHR129C, strain ARP1, active compounds read low",0.969
same,normalized growth,"locus YHR142W, strain chs7, active compounds read low",1.07
same,normalized growth,"locus YHR200W, strain rpn10, active compounds read low",0.948
same,normalized growth,"locus YIL066C, strain RNR3, active compounds read low",1
same,normalized growth,"locus YIL073C, strain SPO22, active compounds read low",0.907
same,normalized growth,"locus YIL125W, strain kgd1, active compounds read low",0.981
same,normalized growth,"locus YIR030C, strain dcg1, active compounds read low",0.962
same,normalized growth,"locus YJL092W, strain hpr5, active compounds read low",1.03
same,normalized growth,"locus YJL095W, strain BCK1 (second series), active compounds read low",1.05
same,normalized growth,"locus YJL095W, strain BCK1, active compounds read low",0.833 and 0.987
same,normalized growth,"locus YJL115W, strain asf1, active compounds read low",1.01
same,normalized growth,"locus YJL129C, strain trk1, active compounds read low",0.999
same,normalized growth,"locus YJL134W, strain LCB3, active compounds read low",0.986
same,normalized growth,"locus YJL154C, strain vps35, active compounds read low",1.02
same,normalized growth,"locus YJL164C, strain tpk1, active compounds read low",1.09 [resistant] (active)
same,normalized growth,"locus YJL166W, strain qcr8, active compounds read low",1.01
same,normalized growth,"locus YJL168C, strain set2, active compounds read low",0.955
same,normalized growth,"locus YJL187C, strain SWE1 (second series), active compounds read low",0.933
same,normalized growth,"locus YJL187C, strain SWE1, active compounds read low",1.03
same,normalized growth,"locus YJR043C, strain POL32, active compounds read low",1.01
same,normalized growth,"locus YJR066W, strain TOR1, active compounds read low",0.985
same,normalized growth,"locus YKL009W, strain mrt4, active compounds read low",0.967
same,normalized growth,"locus YKL068W, active compounds read low",0.99
same,normalized growth,"locus YKL085W, strain MDH1 (second series), active compounds read low",0.975
same,normalized growth,"locus YKL085W, strain MDH1, active compounds read low",0.975
same,normalized growth,"locus YKL160W, strain elf1, active compounds read low",1.05
same,normalized growth,"locus YKL190W, strain CNB1, active compounds read low",0.977
same,normalized growth,"locus YKR001C, strain vps1, active compounds read low",0.89 (active)
same,normalized growth,"locus YKR026C, strain gcn3, active compounds read low",1.02
same,normalized growth,"locus YKR091W, strain srl3, active compounds read low",1.03
same,normalized growth,"locus YLL001W, strain dnm1, active compounds read low",1.03
same,normalized growth,"locus YLL026W, active compounds read low",1.03
same,normalized growth,"locus YLL041C, strain sdh2, active compounds read low",1.02
same,normalized growth,"locus YLR027C, strain aat2, active compounds read low",1.04
same,normalized growth,"locus YLR039C, strain RIC1, active compounds read low",0.985
same,normalized growth,"locus YLR058C, strain SHM2, active compounds read low",0.969
same,normalized growth,"locus YLR102C, strain apc9, active compounds read low",0.972
same,normalized growth,"locus YLR113W, strain HOG1, active compounds read low",0.961
same,normalized growth,"locus YLR221C, strain rsa3, active compounds read low",1.07
same,normalized growth,"locus YLR258W, strain gsy2, active compounds read low",1.07
same,normalized growth,"locus YLR262C, strain YPT6 (second series), active compounds read low",1.04
same,normalized growth,"locus YLR262C, strain YPT6, active compounds read low",1.02
same,normalized growth,"locus YLR268W, strain sec22, active compounds read low",0.95
same,normalized growth,"locus YLR320W, strain mms22, active compounds read low",0.999
same,normalized growth,"locus YLR330W, strain CHS5, active compounds read low",0.957
same,normalized growth,"locus YLR342W, strain FKS1 (second series), active compounds read low",1.08
same,normalized growth,"locus YLR342W, strain FKS1, active compounds read low",1.02
same,normalized growth,"locus YLR357W, strain rsc2, active compounds read low",1.05
same,normalized growth,"locus YLR370C, strain arc18, active compounds read low",1.03
same,normalized growth,"locus YLR371W, strain rom2, active compounds read low",0.939
same,normalized growth,"locus YLR384C, strain iki3, active compounds read low",1.01
same,normalized growth,"locus YLR418C, strain cdc73, active compounds read low",0.872
same,normalized growth,"locus YML016C, strain PPZ1, active compounds read low",0.981
same,normalized growth,"locus YML032C, strain rad52, active compounds read low",0.97
same,normalized growth,"locus YML120C, strain ndi1, active compounds read low",1.03
same,normalized growth,"locus YML124C, strain tub3, active compounds read low",0.967
same,normalized growth,"locus YMR058W, strain fet3, active compounds read low",1.01
same,normalized growth,"locus YMR078C, strain ctf18, active compounds read low",0.942
same,normalized growth,"locus YMR125W, strain sto1, active compounds read low",1.03
same,normalized growth,"locus YMR129W, active compounds read low",1.02
same,normalized growth,"locus YMR205C, strain PFK2, active compounds read low",1.01
same,normalized growth,"locus YMR223W, strain ubp8, active compounds read low",0.934
same,normalized growth,"locus YMR231W, strain pep5, active compounds read low",1.02
same,normalized growth,"locus YMR307W, strain GAS1, active compounds read low",0.984
same,normalized growth,"locus YNL067W, strain RPL9B, active compounds read low",0.928
same,normalized growth,"locus YNL071W, strain lat1, active compounds read low",1.01
same,normalized growth,"locus YNL128W, strain TEP1, active compounds read low",0.909
same,normalized growth,"locus YNL153C, strain GIM3, active compounds read low",0.938
same,normalized growth,"locus YNL183C, strain NPR1, active compounds read low",0.932
same,normalized growth,"locus YNL209W, strain ssb2, active compounds read low",1.01
same,normalized growth,"locus YNL233W, strain BNI4, active compounds read low",0.889
same,normalized growth,"locus YNL248C, strain rpa49, active compounds read low",1.06
same,normalized growth,"locus YNL250W, strain rad50, active compounds read low",0.964
same,normalized growth,"locus YNL271C, strain bni1, active compounds read low",0.955
same,normalized growth,"locus YNL298W, strain CLA4, active compounds read low",0.979
same,normalized growth,"locus YNL307C, strain MCK1, active compounds read low",0.963
same,normalized growth,"locus YNL322C, strain KRE1 (second series), active compounds read low",1.04
same,normalized growth,"locus YNR049C, strain mso1, active compounds read low",1.02
same,normalized growth,"locus YNR052C, strain pop2, active compounds read low",0.908 (active)
same,normalized growth,"locus YOL006C, strain TOP1, active compounds read low",0.696
same,normalized growth,"locus YOL012C, strain htz1",0.364
same,normalized growth,"locus YOL147C, strain pex11, active compounds read low",0.972
same,normalized growth,"locus YOR001W, strain rrp6, active compounds read low",1.03
same,normalized growth,"locus YOR061W, strain CKA2, active compounds read low",0.987
same,normalized growth,"locus YOR069W, strain VPS5, active compounds read low",0.986
same,normalized growth,"locus YOR070C, strain gyp1, active compounds read low",1.01
same,normalized growth,"locus YOR080W, strain dia2, active compounds read low",1.05
same,normalized growth,"locus YOR083W, strain WHI5, active compounds read low",1.05
same,normalized growth,"locus YOR106W, strain vam3, active compounds read low",1.03
same,normalized growth,"locus YOR136W, strain idh2, active compounds read low",0.977
same,normalized growth,"locus YOR144C, strain elg1, active compounds read low",0.984
same,normalized growth,"locus YOR184W, strain ser1, active compounds read low",0.989
same,normalized growth,"locus YOR231W, strain MKK1, active compounds read low",1
same,normalized growth,"locus YOR265W, strain rbl2, active compounds read low",1.01
same,normalized growth,"locus YOR270C, strain vph1, active compounds read low",1.07
same,normalized growth,"locus YOR290C, strain snf2, active compounds read low",1.06
same,normalized growth,"locus YOR316C, strain cot1, active compounds read low",0.972
same,normalized growth,"locus YPL051W, strain arl3, active compounds read low",1.02
same,normalized growth,"locus YPL078C, strain atp4, active compounds read low",1.02
same,normalized growth,"locus YPL106C, strain sse1, active compounds read low",1.05
same,normalized growth,"locus YPL240C, strain hsp82, active compounds read low",1.02
same,normalized growth,"locus YPL256C, strain CLN2, active compounds read low",0.99
same,normalized growth,"locus YPR119W, strain clb2, active compounds read low",0.951
same,normalized growth,"locus YPR141C, strain kar3, active compounds read low",0.957
same,normalized growth,"locus YPR163C, strain tif3, active compounds read low",0.962
same,normalized growth,"locus YPR167C, strain met16, active compounds read low",0.975
same,normalized growth,"strain wtn01, active compounds read low",0.953

# — PubChem BioAssay AID1159580 (chemical genetic matrix, 2015)
